# A selection: hits, their analogues and other compounds. The true share with any hit is near 2.2%.
# TRPM1 prom inh = inhibitors of MITF-driven TRPM1 promoter in melanoma cells; SK-MEL-5 TRPM1 promoter luciferase, 24 h; inhibition, % at 12.5 µM; actives 0.83% (n = 330,000); AID 488899;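 active = mean inhibition across replicates of 60% or more, whatever share of single replicates reaches that level; inconclusive = some that reach 60%, reason not given; inactive = mean inhibition across replicates below 60%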
# LGR2 inh = inhibitors of bursicon-induced Drosophila LGR2 receptor cAMP signaling. inhibition, % at 9.99 µM. HEK293 LGR2, CRE-luciferase, bursicon-stimulated, 4 h. AID 720647. actives 0.35% (n = 380,000);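 active = drop in luminescence signal, shown as inhibition above about 50% in the replicate tests, limit read from the data, passing the limit was not always enough; inconclusive = probably only some replicates passing the limit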;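 also: agonist challenge used bursicon conditioned medium at about half maximal strength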
# Shn3 inh set2 = inhibitors of Schnurri-3 3'UTR reporter in osteoblasts | inhibition, % at 12.5 µM | actives 0.52% (n = 360,000) | Clone20 osteoblast Shn3 3'UTR firefly luciferase, 24 h;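 active = mean inhibition of at least 75% with every replicate also reaching 75%; inconclusive = mean inhibition at least 75% but some replicate below; inactive = mean inhibition below 75%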;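 also: 0% = median of neutral control wells and 100% = pilot-screen positive control compound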
# EBV LMP1 NFkB = Epstein-Barr LMP1 NF-kappaB reporter inhibition | LMP1-induced NF-kappaB luciferase reporter cells, luminescence | actives 0.69% (n = 350,000) | AID 504558 | inhibition, % at 12.5 µM; in the data active = inhibition above about 41%; inconclusive = no clear call, values can overlap the other calls;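 also: 0% = neutral control wells and 100% = reference inhibitor control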
# EWS-Fli inh = inhibitors of EWS/Fli oncoprotein transcriptional activity; A673 NR0B1-luciferase reporter, viability-normalised; AID 651661; inhibition, % at 12.6 µM; actives 0.67% (n = 350,000);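 active = mean inhibition of at least 50% after viability correction, with every replicate also passing that limit; inconclusive = mean reaches 50% but only one of two replicates passes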;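 also: firefly luciferase signal divided by Alamar Blue viability fluorescence both relative to DMSO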
# PAX8 inh HTS = PAX8 transcriptional activity inhibition; RMG-I TPO-luciferase reporter, SteadyGlo, 24 h; inhibition, % at 12.6 µM; actives 1.2% (n = 360,000);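 active = mean replicate inhibition at least 60% with every replicate also reaching 60%; inconclusive = only one of the two criteria is met; inactive = mean below 60% and not all replicates reaching 60%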;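 also: luciferase light reporting Pax8 driven TPO promoter activity; plate controls were median of neutral control wells for no effect and mitoxantrone controls for full effect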
# * = called active by the depositor; ? = inconclusive; / = no result given.
SMILES,TRPM1 prom inh,LGR2 inh,Shn3 inh set2,EBV LMP1 NFkB,EWS-Fli inh,PAX8 inh HTS
COc1ccc(NS(=O)(=O)c2ccc(C(=O)N3CCCCCC3)cc2)cc1,11,17,82*,20,11,17
C[C@@H]1Cc2c(O)c(O)cc(O)c2C(=O)O1,-3,/,4,-3,/,/
CCn1ncc(CN2CCC(C(=O)Nc3cccc(-c4cccc(F)c4)c3)CC2)c1C,3,-4,-15,4,/,5
Cc1ccc(S(=O)(=O)Nc2ccc3c(c2)C(=O)N([C@@H](C)CO)C[C@@H](C)[C@@H](CN(C)C(=O)Nc2cccc4ccccc24)OCCCC[C@@H](C)O3)cc1,/,8,/,/,12,68*
COc1ccc(/C=N/NC(=O)c2cccnc2)cc1CN1CCN(c2ccc(F)cc2)CC1,-2,0,-8,-22,8,23
CN(C)CCCN(C(=O)CCc1ccccc1)c1nc2ccc(Br)cc2s1,87*,6,-1,1,35,11
O=C(CCCN1C(=O)/C(=C/c2ccccc2)SC1=S)Nc1cccc(O)c1,-9,7,0,8,4,66*
O=C(N/N=C/c1cc([N+](=O)[O-])ccc1O)c1cc(-c2ccccc2)nc2ccccc12,48,/,88*,4,-1,7
O=C(NCC[C@H]1CC[C@@H](NS(=O)(=O)c2ccccc2)[C@H](CO)O1)c1ccccc1F,/,1,/,/,-4,-3
C[C@H](CO)N1C[C@H](C)[C@H](CN(C)CC2CCCC2)Oc2ncc(C#Cc3ccccn3)cc2C1=O,/,2,/,/,3,0
Cc1cccc(Cn2cc(SCC(=O)Nc3nccs3)c3ccccc32)c1,-66,-13,-43,82*,-71,-8
Cc1ccc(C(=O)NC(NCC2CCCO2)C(Cl)(Cl)Cl)cc1 (stereo unspecified),10,/,14,7,0,17
CCN(CC)S(=O)(=O)c1cc(NC(=O)Cn2ncc(Cl)c(Cl)c2=O)ccc1C,85*,25,16,-60,47,93*
O=C(O)Cc1sc(Nc2ccc(Cl)cc2)nc1-c1cccs1,81*,-62,/,51*,-25,-4
N#Cc1ccc(-c2ccc3c(c2)[C@@H]2[C@@H](CCN2C(=O)C2CCC2)[C@@H](CO)N3)cc1,/,-11,/,/,2,/
COc1ccc(OC)c2sc(N(CCCN(C)C)C(=O)CCS(=O)(=O)c3ccccc3)nc12,21,25,19,19,43,108*
Cc1nc(N2[C@H](CO)[C@H](c3ccccc3)[C@H]2CNCC2CCCC2)sc1C,/,-7,/,/,0,/
COc1cccc(C(=O)Nc2sc3c(c2C#N)CCN(C(C)=O)C3)c1,3,14,8,-1,60*,18
C[C@H](CO)N1C[C@H](C)[C@@H](CN(C)Cc2ccc(Cl)c(Cl)c2)OCCCC[C@H](C)Oc2ccc(NC(=O)Nc3ccccc3)cc2C1=O,/,-19,/,/,9,87*
C[C@H](CO)N1C[C@H](C)[C@H](CN(C)Cc2ccc3c(c2)OCO3)Oc2ccc(NC(=O)Nc3cccc4ccccc34)cc2C1=O,/,-23,/,/,3,94*
CC1=CC2C(C(O)CC3(C)C2CC(C)C32OCOC23COCO3)C2(C)C/C(=C\O)C(=O)C=C12 (stereo unspecified),80*,80*,87*,-1,40,/
COc1ccc(CN(C)C[C@H]2OCCCC[C@H](C)Oc3ccc(NC(=O)CCC(F)(F)F)cc3C(=O)N([C@H](C)CO)C[C@@H]2C)cc1,/,-3,/,/,-11,-7
O=C(C[C@H]1CC[C@@H]2[C@H](COC[C@H](O)CN2S(=O)(=O)c2cccc(F)c2)O1)Nc1ccccc1,/,4,/,/,/,/
CC(C)NC(=O)N(C)C[C@H]1Oc2ccc(NC(=O)Cc3cn(C)c4ccccc34)cc2C(=O)N([C@@H](C)CO)C[C@H]1C,/,13,/,/,-25,-4
O=C(Nc1ccc(F)cc1F)N1CCCN(c2ccc(C(F)(F)F)cn2)CC1,19,-2,21,2,18,22
SMILES,TRPM1 prom inh,LGR2 inh,Shn3 inh set2,EBV LMP1 NFkB,EWS-Fli inh,PAX8 inh HTS
CCOC(=O)c1c(-c2ccc(OC)cc2)csc1/N=C/C1=C(O)CCCC1=O,-4,22,-9,53*,/,-26
COCCNC(=O)C1CCC(CNS(=O)(=O)c2ccccc2)CC1 (stereo unspecified),/,1,5,56*,10,21
COc1cccc(S(=O)(=O)N(C)C[C@@H]2OCc3ccccc3-c3c(n(C)c4ccccc34)C(=O)N([C@@H](C)CO)C[C@@H]2C)c1,/,14,/,/,7,82*
NC1=NC(=O)NC1(c1ccccc1)c1ccccc1,8,-13,-19,48*,-4,12
COc1ccc(S(=O)(=O)N(C)C[C@H]2OCc3ccccc3-c3c(n(C)c4ccccc34)C(=O)N([C@H](C)CO)C[C@H]2C)cc1,/,23,/,/,9,/
CCS(=O)(=O)CCSc1nc2ccccc2s1,-18,/,-24,-3,/,/
Clc1ccc(-c2nc(-c3ccccn3)no2)cc1Cl,11,/,-35,33,/,/
C[C@H]1CN([C@@H](C)CO)C(=O)c2cc(-c3ccc(F)cc3)cnc2O[C@@H]1CN(C)C(=O)c1ccncc1,/,3,/,/,-5,/
Nc1ncnc2c1ncn2[C@@H]1O[C@H](CO)[C@@H](O)[C@H]1O,-12,-14,0,3,-7,-10
CC=Cc1ccc2n(c1=O)C[C@H]1[C@H](CO)[C@@H](C(=O)NCC3CC3)N(C(=O)CC3CC3)[C@@H]21 (mixture of isomers),/,5,/,/,-1,5
O=C(C[C@@H]1CC[C@@H]2[C@H](COC[C@H](O)CN2S(=O)(=O)c2ccccc2Cl)O1)N1CCC(Cc2ccccc2)CC1,/,-3,/,/,11,78*
C[C@@H]1CN([C@H](C)CO)C(=O)c2cc(NC(=O)NC3CCCCC3)ccc2O[C@@H]1CN(C)C(=O)Nc1ccccc1,/,-14,/,/,-8,-20
COc1ccc(CN(C)C[C@@H]2OCCCC[C@H](C)Oc3ccc(NC(=O)Nc4cccc5ccccc45)cc3C(=O)N([C@H](C)CO)C[C@H]2C)cc1,/,/,/,/,3,80*
N#C/C(=C\c1ccccc1[N+](=O)[O-])C(=O)NC1CCCCC1,-4,23,9,11,5,15
O=C(CSc1nc2ccccc2c(=O)n1CCCN1CCOCC1)Nc1ccc(Br)cc1,-10,-21,3,49*,-4,19
OC(c1ccccc1)(c1ccccc1)C1CCN(CCCOc2ccc(C(F)(F)F)cc2)CC1,/,107*,/,/,18,27
CCOc1cccc(-c2c(C(=O)N/N=C(\C)c3ccccn3)nnn2-c2nonc2N)c1,61*,35,94*,65*,/,69*
O=C(O)c1cccc(NC(=O)c2cn(-c3ccccc3)nc2-c2ccc(F)cc2)c1,-4,-18,-11,82*,-3,-7
CO[C@H]1CN(C)C(=O)c2ccc(NC(C)=O)cc2OC[C@H](C)N(Cc2ccccc2F)C[C@H]1C,/,1,/,/,0,9
N#CC1c2ccccc2-c2ccccc2N1C(=O)c1ccccc1 (stereo unspecified),/,1,6,12,55*,58
O=C(Nc1ccc(N2CCOCC2)cc1)c1cnccn1,25,70*,30,63*,57*,58
Cc1sc2cc3c(c(C(=O)c4ccccc4)[n+]2c1C)-c1cccc2cccc-3c12,/,65*,/,/,30,86*
COc1cccc(C(=O)Nc2ccc3c(c2)C(=O)N(C)[C@@H]2CC[C@@H](CC(=O)NCC4CC4)O[C@H]2CO3)c1,/,3,/,/,6,-15
Cc1ccc(NC(=O)C(=O)NCC2OCCc3ccccc32)cc1 (stereo unspecified),-24,-21,10,-2,-6,-19

# Source: PubChem
